# Records with an inconclusive call do not appear. Calls of active or inactive are those of the source. Calls follow the shape of the dose curve; as a rule, active = well fitted cell-killing curve with a large enough effect in the repeat runs; inconclusive = weak or mixed curves, or effect the other way; inactive = flat fitted curve, though single readings scatter.
# Test: qHTS RealTime-Glo MT Cell Viability Assay in HEK293 cells - 0 hour (AID 1224880); also: top concentration of the series differs between compounds; nearly all actives have a fitted effect of over 45% in size
# Conditions: RealTime-Glo luminescence; series mostly up to 76.8 µM; activity change, negative = cytotoxicity: at the top concentration
# From the text: U.S. Tox21 Program National Center for Advancing Translational Sciences [NCATS] NIH Chemical Genomics Center [NCGC] U.S. Environmental Protection Agency [EPA] National Institutes of Environmental Health Sciences [NIEHS] National Toxicology Program [NTP] U.S. Food and Drug Administration [FDA] Tox21 Assay Overview: Measure of cell viability is critical in the cell-base assay. Analysis of cell viability is necessary for the characterization of cell responses to cytotoxic drugs and environmental stress. A RealTime-Glo MT Cell Viability Assay to monitor cell viability in real time of continues cell culture during 40 hours of compound treatment was used to screen Tox21 10K library compounds in Hek293 cells. The RealTime-Glo MT Cell Viability Assay is a nonlytic, homogeneous, bioluminescent method to measure cell viability in real time using a simple, plate-based method. The assay involves adding NanoLuc luciferase and a cell-permeant prosubstrate to cells in culture. Viable cells reduce the proprietary prosubstrate to generate a substrate for NanoLuc luciferase. This substrate diffuses from cells into the surrounding culture medium, where it is rapidly used by the NanoLuc Enzyme to produce a luminescent signal. The signal correlates with the number of viable cells, making the assay well suited for cytotoxicity studies.
# Tox21 Assay Protocol Summary: The mixture of Hek293 cell suspension and reagents were dispensed at 600cells/6 ul/well in 1536-well tissue culture treated black solid bottom plates using a Multidrop dispenser. After the assay plates were incubated at a 37 C/5% CO2 incubator for 5 hours, 23 nL of compounds dissolved in DMSO, positive and negative controls was transferred to the assay plate by a pintool work station. The plates were incubated at 37 C for 40 hours. The luminescence intensity were measured at 0h, 8h, 16h, 24h, 32h and 40h time points using ViewLux plate reader during compound treatment.
# % is scaled to controls: 0 for no effect and ±100 for the full control effect.
row,SMILES,"activity change, negative = cytotoxicity"
1,CC(C)COC(=O)c1ccc(O)cc1,5.86% (inactive)
2,ClC1=C(Cl)C1(Cl)Cl,-12.3% (inactive)
3,CCN(Cc1cccc(S(=O)(=O)O)c1)c1ccc(C(=C2C=CC(=[N+](CC)Cc3cccc(S(=O)(=O)O)c3)C=C2)c2ccc(O)cc2S(=O)(=O)[O-])cc1,-13.1% [at 35.3 µM] (inactive)
4,COc1ccc(C)cc1,12.7% (inactive)
5,COC(CC(C)CCCC(C)(C)O)OC (stereo not given),16.1% (inactive)
6,CC(C)Cc1ccc(CC(=O)O)cc1,-4.66% [at 35.3 µM] (inactive)
7,COC(=O)CC(C(C)=O)C(=O)OC (stereo not given),9.89% (inactive)
8,CCN(CC)CC(=O)Nc1c(C)cccc1C(=O)OC,0.622% [at 35.3 µM] (inactive)
9,Cc1cccc2sc(N)nc12,9.45% (inactive)
10,COc1ccc(/C=C/C(=O)c2ccc(OC)cc2OC)cc1,-15.1% [at 35.3 µM] (inactive)
11,O=C(O)c1cc(Cl)cc(Cl)c1O,-6.62% (inactive)
12,CCCCCCC(O)CCOC(C)=O (stereo not given),9.62% [at 200 µM] (inactive)
13,CCOCCC(=O)OCC,2.66% (inactive)
14,Cc1ccc2nc(N)[nH]c(=O)c2c1Sc1ccncc1,-2.36% [at 35.3 µM] (inactive)
15,CCCCCCCC/C=C\CCCCCCCC(=O)OCCO,-26.7% (inactive)
16,CCN(CC)CCNC(=O)c1cc(Cl)c(N)cc1OC,-4.56% [at 35.3 µM] (inactive)
17,CC1CCC(C(C)CS)CC1S (stereo not given),0% (inactive)
18,O=C(O)CN1C(=O)c2cccc3cccc(c23)C1=O,-1.21% [at 35.3 µM] (inactive)
19,Cc1c[nH]c2ccccc12,-1.11% [at 35.3 µM] (inactive)
20,CC12CC3CC(C)(C1)CC(N)(C3)C2,15.2% [at 35.3 µM] (inactive)

row,SMILES,"activity change, negative = cytotoxicity"
1,c1ccc(CCCc2ccncc2)cc1,13.5% (inactive)
2,CCCCOC(=O)CCCCC(=O)OCCCC,12.2% (inactive)
3,CC(=O)OCCC(C)CC(C)(C)C (stereo not given),4.3% (inactive)
4,CCCCCCCCCCCCCCCCCC(=O)OCC(CC)CCCC (stereo not given),5.17% (inactive)
5,COc1cc(NS(=O)(=O)c2ccc(N)cc2)nc(C)n1,-1.13% [at 35.3 µM] (inactive)
6,O=C(c1ccccc1)C1CCC1,9.98% (inactive)
7,CCN(CC)CCOC(=O)C(c1ccccc1)c1ccccc1,0.123% [at 35.3 µM] (inactive)
8,O=C(O)c1ccc(O)cc1O,3.56% (inactive)
9,CC(=O)C(=O)CC(C)C,10.4% (inactive)
10,CCN(CC)c1cccc(O)c1,17.1% (inactive)
11,O=[N+]([O-])C1(Br)COCOC1,-15.9% (inactive)
12,COc1cc(NCc2ccc3nc(N)nc(N)c3c2C)cc(OC)c1OC,-1.66% [at 35.3 µM] (inactive)
13,Oc1cccc2[nH]ccc12,7.03% [at 35.3 µM] (inactive)
14,CCCCOCCOC(=O)c1cccnc1,0.0331% [at 35.3 µM] (inactive)
15,CC(C)(C)NCC(O)COc1cccc2c1C[C@H](O)[C@H](O)C2 (stereo not given in full),6.76% [at 35.3 µM] (inactive)
16,CCOC(=O)Oc1ccc(CCNC(=O)[C@H](CCSC)NC(C)=O)cc1OC(=O)OCC,8.37% [at 35.3 µM] (inactive)
17,CS(=O)(=O)c1ccc([C@@H](C[C@H]2CCC(=O)C2)C(=O)Nc2cnccn2)cc1Cl,1.91% (inactive)
18,Cc1ccc(N(CCO)CCO)cc1,14.1% (inactive)
19,O=C(O)c1cccc(C[C@@H]2COc3ccc(OCc4nc5cc(F)ccc5s4)cc3[C@@H]2O)c1,7.67% (inactive)
20,NC(=O)CCCCC(N)=O,-2.2% (inactive)
